# Pf apPOL inh – Pf-apPOL DNA polymerase inhibition | Recombinant Pf-apPOL, molecular beacon fluorescence, 1.5 h | inhibition, % at 10 µM | hit rate 0.25% among 210,000 | AID 1794808
# mHTT CaM bind – mHTT-calmodulin interaction abrogation. AlphaScreen His-mHTT/GST-CaM binding, luminescence. inhibition, % at 15 µM. hit rate 3.6% among 190,000. AID 1671202;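 note: 0% = both proteins with DMSO and 100% = one protein alone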
# * = called active by the depositor; . = not tested or not shown. The entries come from a sample that favours hits as a whole. Cut-off read from the data, not from the text of the source: active = inhibition above about 50%; inactive = the rest.
SMILES,Pf apPOL inh,mHTT CaM bind
OCCN(CCc1ccccc1)Cc1ccccc1,-6,-14
NC(c1c[nH]c2ccccc12)C(F)(F)F (configuration not stated),.,-2
c1cc(C2N3CCCN23)ccn1 (configuration not stated),.,-4
[O-]C(=Nc1c[n+](C23CC4CC(CC(C4)C2)C3)no1)Nc1ccccc1,-1,-2
COc1ccc2c(c1)C1(CCN(S(=O)(=O)c3ccc(F)c(F)c3)C1)C(=O)N2 (configuration not stated),-8,5
CN(C)c1ccc([N+](=O)[O-])c2cccnc12,.,14
O=C(c1nccs1)C1CCCN1 (configuration not stated),.,98*
CN1CCC(N)C2CCCCC21 (configuration not stated),.,-1
COc1ccccc1CCNCc1ccc2c(c1)OCO2,-10,1
O=c1[nH]c2ccccc2c(=O)n1-c1ccccc1F,6,-2
COc1ccccc1CCNCc1cc(OC)c2c(c1)OCO2,-7,89*
CCN(CC)C(=O)c1ccc2c(c1)C1C=CCC1C(C(=O)O)N2 (configuration not stated),2,76*
Nc1nc(N)c2n[nH]nc2n1,.,-2
CC1(C)Cc2c(C#N)c(N3CCNCC3)nc(Cc3ccccc3)c2CO1,2,3
COc1ccc(/C=C/[N+](=O)[O-])cc1,4,26
N#Cc1c(Cl)c(Cl)nc(N2CCCNCC2)c1Cl,-9,100*
CCCn1cc(C(=O)NC2CCCC2)c2cccnc21,1,-1
Cc1cccc(N2CCN(Cc3ccccc3)CC2)c1C,-6,-15
O=Cc1cn(Cc2ccc([N+](=O)[O-])cc2)c2ccccc12,-1,21
COc1ccc(C=C2Oc3c(ccc(OC(=O)N(C)C)c3C)C2=O)c(OC)c1,-4,-1
CCN(CC)C(=O)c1ccc2c(c1)C1C=CCC1C(c1ccc([N+](=O)[O-])cc1)N2 (configuration not stated),-2,70*
O=C(NCCc1ccccc1)C(Cl)(Cl)Cl,6,-3
COc1cc(OC)c(OC)cc1CNCCc1cccc(Cl)c1,-2,2
COc1ccc(-n2c(C)nc3cc(C(=O)N4CCC5(CC4)OCCO5)ccc32)cc1,-4,1
CCN1CCN(c2cc(C)nc3nncn23)CC1,.,0
SMILES,Pf apPOL inh,mHTT CaM bind
Fc1ccccc1C1C=C(c2cccnc2)Nc2nnnn21 (configuration not stated),-11,0
CN1CCN(Cc2ccc[nH]2)CC1,-6,30
CN(C)/C=C/c1c(C=O)c2cc([N+](=O)[O-])ccc2n1Cc1ccccc1,-56,100*
O=C(CN1C(=O)CN=C(c2ccccc2)c2ccccc21)Nc1cccc(Cl)c1,-1,27
COc1ccc(C2(CN)CCOCC2)cc1OC,-7,-2
CCN1C(=O)NC(=O)/C(=C/c2cn(CC(=O)NCC3CCCO3)c3ccccc23)C1=O (configuration not stated),-6,40
Cc1nc2cc(C(=O)N3CCC4(CC3)OCCO4)ccc2n1-c1ccc(Br)cc1,-1,57*
O=[N+]([O-])C=Cc1ccc([N+](=O)[O-])cc1,16,.
CN1CCN(Cc2ccco2)CC1,78*,0
Cc1ccc(C2c3c(c4ccccc4oc3=O)Oc3c2c(=O)oc2ccccc32)o1,36,47
Cc1ccc(-n2c(C)nc3ccc(I)cc3c2=O)cc1,2,-5
Fc1ccc(C2NCCc3[nH]cnc32)c(F)c1 (configuration not stated),-3,6
Cc1[nH]c2ccccc2c1CCCNC1CCCCC1,-5,10
C=CCSc1nc2ccccc2c(=O)n1-c1ccc(C)cc1,-4,-5
CCC(=O)Nc1ccc(Cl)cc1C(=O)c1ccccc1,-3,0
COc1ccc2c(c1)C1(CCN(C(=O)Cc3cccc(F)c3)C1)C(=O)N2C (configuration not stated),-7,3
COc1ccc(NC(=O)N2CCC3(C2)C(=O)Nc2ccc(OC)cc23)c(OC)c1 (configuration not stated),-7,16
CN1CCN(c2ccc([N+](=O)[O-])cc2C(N)=O)CC1,-10,-2
COc1ccc(NC(=O)CN2C(=O)CN=C(c3ccccc3)c3cc(Cl)ccc32)cc1OC,-18,76*
CCn1cc(C(=O)NCc2ccc3c(c2)OCO3)c2cccnc21,-11,12
COc1ccc2c(c1)C1(CCN(C(=O)Cc3ccc(C)cc3)C1)C(=O)N2 (configuration not stated),-6,5
CCc1ccc(C(=O)CCN(C)C)cc1,-2,2
O=[N+]([O-])c1ccc(N2CCNCC2)cc1NCCO,-2,0
OC(CN(Cc1ccccc1)Cc1ccccc1)c1ccc2cc[nH]c2c1 (configuration not stated),3,68*
CC(=O)N1CC(=O)Nc2ccc(Br)cc2C1c1ccccc1Cl (configuration not stated),-3,16
SMILES,Pf apPOL inh,mHTT CaM bind
O=c1[nH]c(O)c(C=C2C=Nc3ccc(OCc4ccccc4)cc32)c(=O)[nH]1,-3,76*
CCSc1sc(CC)cc1C=C(C#N)C#N,.,-26
CCCN1CCN(c2ncccc2C#N)CC1,-6,-4
COc1ccc(OC)c(-n2c(O)c(C=C3C=Nc4ccccc43)c(=O)[nH]c2=O)c1,-2,34
O=C1NC(=S)NC(=O)C1=Cc1ccco1,91*,.
CCCc1nc2ccccc2c(=O)n1-c1ccccc1Cl,2,-2
O=C1CNC(c2ccccc2Cl)c2cc(Br)ccc2N1 (configuration not stated),-1,61*
CC(C)C(=O)NC(Oc1ccccc1)C(Cl)(Cl)Cl (configuration not stated),-4,-16
COc1cc(CNCCc2cccc(Cl)c2)c([N+](=O)[O-])cc1OC,-1,57*
Cc1[nH]c2ccccc2c1CCN,1,100*
COc1cc2c(cc1OC)-c1c(OC)c(OC)c([N+](=O)[O-])c3c1C(C2)N(C)CC3 (configuration not stated),.,57*
NCC1(c2ccc3c(c2)OCCO3)CCOCC1,106*,-8
CC(C)(C)NCC(O)c1ccc([N+](=O)[O-])cc1 (configuration not stated),-3,-7
CCn1cc(C(=O)NCc2cccc(Br)c2)c2cccnc21,-19,58*
COc1ccc(/C=C/[N+](=O)[O-])cc1I,1,72*
CCCCCC(=O)NC(Oc1ccccc1)C(Cl)(Cl)Cl (configuration not stated),-4,81*
O=C(CN1CCOCC1)Nc1ccc(Cl)cc1C(=O)c1ccccc1,74*,-3
CC12CCCCC1CCC1C2CCC2(C)C(O)C(=Cc3ccccc3Cl)CC12 (configuration not stated),4,2
Cc1c(C(C)C2NCC(C)CC2O)ccc2c1CC1C2CC=C2CC(O)CCC21C (configuration not stated),0,.
CCOc1ccccc1N1CCN(Cc2ccc(F)c(F)c2)CC1,3,-5
CNC(=O)Oc1cc([N+](=O)[O-])cc2cccnc12,-9,100*
Cc1cc(N2CCN(C)CC2)c2[nH]c3ccccc3c2c1,12,79*
Cc1cccc(NC(=O)CN2C(=O)CN=C(c3ccccc3)c3cc(Cl)ccc32)c1C,-20,54*
